# Screening results deposited in PubChem BioAssay by Johns Hopkins Ion Channel Center.
# Only some compounds are listed: those with a hit (about 1.6% of all), similar ones and a draw of the others.
# KCNQ2 enhance: potentiators of rat KCNQ2 potassium channel; Potassium voltage-gated channel subfamily KQT member 2 (Rattus norvegicus), O88943; CHO-K1 KCNQ2, FluxOR thallium flux fluorescence; stronger effect = higher value; B-score at 10 µM; 310,000 tested, 0.54% active; AID 2239, 2010;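 active means fluorescence ratio B-score at least 3 SD of library B-scores, with initial fluorescence B-score within 3 of them, cut at about 5.3 in these data; same plate scores as AID 2156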;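 further: B-score of peak minus minimum over baseline fluorescence ratio after K+ and Tl+ stimulus; positive B-score means potentiation of KCNQ2 with more thallium influx and brighter signal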
# Target sequence (O88943 whole entry, looked up): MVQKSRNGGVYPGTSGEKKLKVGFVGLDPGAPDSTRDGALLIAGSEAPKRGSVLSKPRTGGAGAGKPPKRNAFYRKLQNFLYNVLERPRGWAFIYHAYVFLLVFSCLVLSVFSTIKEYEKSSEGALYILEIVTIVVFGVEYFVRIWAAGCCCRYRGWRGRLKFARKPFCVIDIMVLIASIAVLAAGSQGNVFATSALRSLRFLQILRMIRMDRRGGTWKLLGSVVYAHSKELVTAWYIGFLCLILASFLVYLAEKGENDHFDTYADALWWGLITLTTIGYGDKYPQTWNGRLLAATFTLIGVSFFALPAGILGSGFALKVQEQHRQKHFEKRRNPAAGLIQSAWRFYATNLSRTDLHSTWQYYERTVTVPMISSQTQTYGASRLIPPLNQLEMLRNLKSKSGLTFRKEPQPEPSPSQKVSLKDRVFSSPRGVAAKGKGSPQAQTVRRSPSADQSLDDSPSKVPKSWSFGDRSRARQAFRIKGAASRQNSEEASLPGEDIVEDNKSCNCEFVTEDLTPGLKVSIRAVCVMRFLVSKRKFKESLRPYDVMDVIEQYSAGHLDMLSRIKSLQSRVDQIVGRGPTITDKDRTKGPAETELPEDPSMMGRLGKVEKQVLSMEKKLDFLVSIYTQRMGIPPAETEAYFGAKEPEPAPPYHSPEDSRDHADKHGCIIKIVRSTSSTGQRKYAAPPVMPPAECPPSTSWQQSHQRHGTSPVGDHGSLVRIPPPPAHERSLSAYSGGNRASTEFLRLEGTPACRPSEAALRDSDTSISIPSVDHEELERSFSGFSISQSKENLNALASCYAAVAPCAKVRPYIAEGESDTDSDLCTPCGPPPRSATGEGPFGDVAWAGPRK
# KCNQ2 block: rat KCNQ2 potassium channel inhibitors, primary screen, cell-based, CHO-K1, FluxOR thallium flux, B-score. 310,000 tested, 1.1% active. 20 min; stronger effect = lower value. B-score at 10 µM. Potassium voltage-gated channel subfamily KQT member 2 (Rattus norvegicus), O88943;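 active means fluorescence ratio B-score at most minus 3 library SDs, with starting brightness B-score within 2 library SDs, cut at about -5.5 in these data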
# Numbers without * were called inactive; i = inactive; / = not tested or not shown.
SMILES,KCNQ2 enhance,KCNQ2 block
CC(C)CN(CC(C)C)C1=N/C(=C\c2ccco2)C(=O)N1c1ccccc1,-7.4,-7.4*
CCn1cc([N+](=O)[O-])c(=O)c2cc(F)c(N3CCOCC3)cc21,/,i
Cc1c(C(=O)N(C)Cc2cccc(F)c2)oc2c(Cl)cccc12,-7.7,-7.7*
CC(C)NC(=O)NC(=O)CSc1nncs1,/,i
Cc1ccc(S[C@@H](CCN2CC[C@H](C)CCC2=O)c2ccccc2)cc1,/,i
CCC(C)c1ccc(NC(=O)COc2c(F)c(F)c(C(F)(F)F)c(F)c2F)cc1 (centres undefined),6.1*,i
O=C(Oc1c(CN2CCOCC2)cc(Cl)c2cccnc12)c1cccs1,/,i
CCOC(=O)c1c(NC(=O)C(Sc2ccccc2)c2ccccc2)sc(C(=O)N(C)C)c1C (centres undefined),-5.8,-5.8*
CSc1c(CC(=O)Nc2ccccc2)n(C)c2ccccc12,/,i
CCN1CCN(CCNC(=O)c2ccc(/C=C3/Sc4ccccc4N(Cc4cccc(Cl)c4)C3=O)cc2)CC1,/,i
O=C(c1oc2ccccc2c1CSCc1ccccc1)N1CCN(c2ncccn2)CC1,-6.2,-6.2*
CN(CC(=O)Nc1ccc(F)cc1)C(=O)COC(=O)C1=COCCO1,/,i
CC(=O)N1CCCC1(C(=O)O)c1ccccc1 (centres undefined),1.1,i
COc1cc(/C=N/NC2=NC(C)(C)Cc3ccccc32)cc(OC)c1OC,-5.6,-5.6*
CC(=O)Nc1ccc(NC(=O)CSc2ccc3nnc(-c4cccnc4)n3n2)cc1,0.5,i
CCCn1c(SCC(=O)NC2CCCC2)nnc1C(C)C,1.4,i
OCCCn1c(C2CCCN2c2nc(-c3ccc(F)cc3)cs2)nc2cc(Cl)c(Cl)cc21 (centres undefined),0.26,i
C=CCn1c(SCC(=O)NCc2ccccc2)nnc1-c1ccccc1O,/,i
O=C1N=C(N2CCOCC2)S/C1=C\c1cccs1,8.8*,i
COc1cccc(NC(=O)c2ccc(NC(=O)C3CC(=O)OC34CCCCC4)cc2)c1 (centres undefined),0.55,i
O=C(NCc1ccccc1)C1CCN(c2nc(-c3ccccc3)nc3c2CCC3)CC1,-5.8,-5.8*
C=CCOC(=O)/C(=C\c1ccccc1)NC(=O)c1ccc(C)cc1,/,i
Cc1sc2ncn(-n3c(C)ccc3C)c(=O)c2c1C,-5.7,-5.7*
Cc1ccc(C)c(N=Nc2nc3ccccc3n2C)c1,-6,-6*
Cc1cccc(NS(=O)(=O)c2ccc(C(=O)N3CC(C)OC(C)C3)cc2)c1C (centres undefined),0.32,i
SMILES,KCNQ2 enhance,KCNQ2 block
O=C(c1ccccc1)N(Cc1ccccc1)Cc1ccccc1,-6.3,-6.3*
Fc1ccc(-c2csc(=S)[nH]2)cc1,11*,i
C#CCN(C)CC/C=C1\c2ccccc2CSc2ccccc21,-6,-6*
CCCCn1c(=O)[nH]c(=O)c2c1ncn2Cc1ccco1,0.89,i
COc1cc(/C=N/NC(=O)C2CCN(CC(O)COCc3ccccc3)CC2)ccc1O (centres undefined),0.05,i
COc1ccc(/C=N/NC(=O)c2sccc2OCc2ccc(F)cc2)cc1OC,/,i
CN(C)c1ccc(-c2c(-c3ccc4c(c3)OCO4)noc2-c2ccsc2)cn1,-5.9,-5.9*
Nc1nc2ccccc2n1CCOc1ccc(Cl)cc1,2.5,i
CN(C)/C=C/C1=CC(=O)CC(C)(C)C1,/,i
CC1=C(C(=O)Nc2cccc(C(=O)N3CCC(C(N)=O)CC3)c2)SCCO1,/,i
C=CCN1C(=O)C(CC(=O)Nc2ccc(OCCC)cc2)N(CCCN2CCN(Cc3ccccc3)CC2)C1=S (centres undefined),-6.8,-6.8*
COc1ccc(C(C#N)=C2C=CC(=NO)C=C2)cc1,-5.7,-5.7*
Cc1cc(Nc2ccc(Cl)cc2)nc(NCc2ccccc2)n1,/,i
Cc1cc(C)c(NC(=O)Cn2nnc(C(=O)NCc3ccc4c(c3)OCO4)c2N)c(C)c1,0.68,i
CCOC(=O)C1(CCc2ccccc2)CCN(C(=O)C(C)n2cncn2)CC1 (centres undefined),0.01,i
OCC1CCCN(C(=S)Nc2ccc(Nc3ccccc3)cc2)C1 (centres undefined),0.5,i
CC(Oc1ccc(F)cc1)C(=O)Nc1ccccc1N1CCCCC1 (centres undefined),-7.7,-7.7*
Cc1c(NC(=O)c2ccc(S(=O)(=O)N3CCOCC3)cc2)c(=O)n(-c2ccccc2)n1C,1.7,i
C=CCSc1cc(C)nc2c(-c3ccccc3)c(C)nn12,/,i
Cc1ccc(S(=O)(=O)NCCc2ccccc2)cc1,/,i
CCOC(=O)c1c(N)sc(C(N)=O)c1C,/,i
COc1ccc(CNC(=O)C(c2ccco2)N(Cc2cccs2)C(=O)Cc2cccs2)cc1 (centres undefined),0.01,i
CCOC(=O)/C(C(=O)Nc1ccc(Br)cc1)=C1/NC(C)(C)Cc2ccccc21,/,i
CSCCC(NC(=O)c1ccccc1C)C(=O)O (centres undefined),/,i
O=C(COC(=O)c1ccccn1)c1ccc([N+](=O)[O-])cc1,/,i
SMILES,KCNQ2 enhance,KCNQ2 block
COc1ccccc1C(=O)Nc1ccccc1N1CCOCC1,/,i
CCOC(=O)c1c(CSc2ccccc2)oc2cc(Br)c(O)c(CN(C)C)c12,0.71,i
Cc1ccc(-c2cc(-c3ccc(Cl)cc3)c(C#N)c(N)n2)o1,-6.8,-6.8*
CN(C)/C=C1\SC(=S)N(N2C(=O)C3C4C=CC(C4)C3C2=O)C1=O (centres undefined),0.54,i
Cc1c(Cl)cccc1NCC(=O)Nc1ccc(Cl)cc1F,-6.8,-6.8*
CC(C)N(C(=O)CSc1nc2ccccc2n1Cc1ccc(F)cc1)C(C)C,-7.9,-7.9*
CC1(c2nnc(-c3cccc(Cl)c3)o2)CC(c2c(Cl)cccc2Cl)=NO1 (centres undefined),-5.6,-5.6*
CCOCCCNC(=O)c1cc2c(s1)-c1ccccc1SC2,0.75,i
CN(C1=C(NC(=O)c2ccc(Cl)cc2)C(=O)c2ccccc2C1=O)c1ccccc1,-6.3,-6.3*
CCN(CC)C(=O)/C(=C\c1ccc(Br)cc1)NC(=O)c1ccccc1OC,-7.2,-7.2*
Cc1cc(C(C)(C)C)oc1C(=O)N(CC(=O)NC1CCCC1)c1ccc(F)cc1,/,i
COC(=O)c1cccc(C#CC(NP(=O)(c2ccccc2)c2ccccc2)c2ccccc2)c1 (centres undefined),-6.3,-6.3*
COc1ccc(OC)c(C(=O)Nc2c(O)ccc3ccccc23)c1,0.01,i
O=C(N/N=C(\CC(=O)c1cccs1)C(F)(F)F)c1ccncc1,0.05,i
CCCCn1c(N)c(N(CCOC)C(=O)c2cnc(C)cn2)c(=O)[nH]c1=O,/,i
COc1cc(CNCc2cccc3ccccc23)cc(OC)c1,/,i
OC(COC(c1ccc(Cl)cc1)c1ccc(Cl)cc1)CN1CCc2ccccc2C1 (centres undefined),/,i
CC(C)c1ccccc1NC(=S)NCC1(N(C)C)CCCCC1,1.5,i
Cc1ccc(C(=O)O)cc1N1C(=O)c2cccc3c([N+](=O)[O-])ccc(c23)C1=O,/,i
COc1cccc(C(c2nnnn2CCc2ccccc2)N2CCN(c3ccccc3)CC2)c1OC (centres undefined),-6.7,-6.7*
